According to the supplement of paper PMC5940239:
Unmarked numbers belong to inactive results.

test system: Madurella mycetomatis MM55; assay: percent growth relative to solvent control; higher = less inhibition, active = 20 or less; conditions: 100 µM; 7 days

Compound | percent growth
NS(=O)(=O)c1cccc(-c2ccc3ncc(N4CCOCC4)nc3c2)c1 | 106%
NS(=O)(=O)c1cncc(-c2ccc3nccc(-c4cn[nH]c4)c3n2)c1 | 143%
CC(C)N=c1cc2n(-c3ccc(Cl)cc3)c3ccccc3nc-2cc1Nc1ccc(Cl)cc1 | 105%
CC1COC2(CCN(c3nc(=O)c4cc(C(F)(F)F)cc([N+](=O)[O-])c4s3)CC2)O1 (stereo not drawn) | 79.4%
COC(=O)c1ccc(F)cc1NS(=O)(=O)c1cccc(-c2cnn(Cc3ccccc3)c2)c1 | 118%
CC(C)(C)c1cnc(NC(=O)c2ccccc2O)s1 | 99.3%
CCN(CC)C(=O)N1CCN(C)CC1 | 89.3%
Cc1ccc(S(=O)(=O)Nc2ccc(CN3CCN(C(=O)c4cccc(C#N)c4)CC3)cc2)cc1 | 90.9%
COc1cc(C2=NCCN2)ccc1-n1cc(-c2cccc(C3=NCCN3)c2)nn1 | 166%
Nc1ncc(-c2ccc(C(F)(F)F)nc2)cc1-c1ccc(C(F)(F)F)nc1 | 94.5%
O=C(Nc1cccnc1)c1c(O)c2cccc3c2n(c1=O)CC3 | 85.3%
CC(=O)Oc1ccccc1C(=O)Nc1ncc([N+](=O)[O-])s1 | 104%
COc1ccc(-c2cncc3ccc(C(=O)NCCCn4ccnc4)nc23)cc1 | 109%
N#Cc1nc(-c2ccccc2)oc1S(=O)(=O)c1ccc(Cl)cc1 | 31.4%
COc1ccc(Oc2ccc([C@@H](C)N(C)c3ncc4c(N)nc(N)nc4n3)cc2)cc1 | 0.491% (active)
CC(C)C(NC(=O)Cc1cccc2ccccc12)C(=O)Nc1cccc(C#N)c1 (stereo not drawn) | 121%
Cc1cc(C)n2nc(C(=O)Nc3cc(C(F)(F)F)ccc3N3CCOCC3)nc2n1 | 162%
O=C(Nc1ccc(F)c(-c2nc3cc(-c4ccccc4)cnc3[nH]2)c1)N1CCCC1 | 95.8%
CN1CCN(S(=O)(=O)c2ccc(-c3ccc4c(Nc5ccc6nn[nH]c6c5)ccnc4c3)cc2)CC1 | 151%
CC(C)n1ncc2c(C(=O)NCC(c3cccs3)N3CCOCC3)cc(-c3ccccc3)nc21 (stereo not drawn) | 76%
COC(=O)c1c(NC(=O)c2c(F)c(F)c(F)c(F)c2F)sc2c1CCCCC2 | 85.5%
CC[C@@H]([C@H](C)O)n1ncn(-c2ccc(N3CCN(c4ccc(OC[C@@H]5CO[C@@](Cn6cncn6)(c6ccc(F)cc6F)C5)cc4)CC3)cc2)c1=O | 0.417% (active)
Nc1ccc(C(=O)Nc2ccc(-c3nc4ccccc4o3)cc2)cc1 | 100%
